# Sfp PPTase inh: Sfp phosphopantetheinyl transferase inhibition. Q9F4F7. Biochemical Sfp PPTase activity, qHTS. Potency, µM, inactives show largest response in the series, negative = inhibition, most hits filed as inhibitors. hit rate 3.5% among 310,000. AID 1490;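 further: the enzyme is Sfp with the accession as filed and its product quenches rhodamine fluorescence; 0% = enzyme reaction without inhibitor and -100% = no enzyme wells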
#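 With Hepes-Na pH 7.6 buffer containing 10 mM MgCl2, Sfp (15 nM) modified BHQ-2-YbbR (12.5 uM) using rhodamine-CoA (5 uM). Two reads 30 minutes apart at 525/598 nm yielded each well's rate.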
# HP1b chromo inh: HP1-beta chromodomain-methylated histone interaction inhibition. P83916. AlphaScreen HP1-beta / biotin-H3K9me3 peptide binding. Potency, µM (titrated, usually from 114 µM), without a hit: at the highest dose activity change, negative = inhibition, usual class: inhibitors. hit rate 0.56% among 390,000. AID 540317; further: nearly all actives have a fitted effect of over 70% in size
#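 Compound inhibition of the preformed complex between 50 nM HP1-beta and 50 nM biotinylated H3K9me3 peptide was read by AlphaScreen. Buffer was PBS pH 7.4 with 0.01% Tween-20. Incubations ran 30 min at room temperature, with 10 ug/mL donor/acceptor beads.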
# TDP1 inh: blocks human tyrosyl-DNA phosphodiesterase 1; Q9NUW8; recombinant TDP1, AlphaScreen DNA substrate cleavage; Potency, µM (highest dose often 130 µM), for the others: at the highest dose activity change, negative = inhibition, hits mostly inhibitors; hit rate 0.28% among 350,000; further: on the % scale 0 is the no-effect control and ±100 the full control effect; nearly all actives have a fitted effect of over 40% in size
# Target sequence (Q9NUW8 whole entry, looked up): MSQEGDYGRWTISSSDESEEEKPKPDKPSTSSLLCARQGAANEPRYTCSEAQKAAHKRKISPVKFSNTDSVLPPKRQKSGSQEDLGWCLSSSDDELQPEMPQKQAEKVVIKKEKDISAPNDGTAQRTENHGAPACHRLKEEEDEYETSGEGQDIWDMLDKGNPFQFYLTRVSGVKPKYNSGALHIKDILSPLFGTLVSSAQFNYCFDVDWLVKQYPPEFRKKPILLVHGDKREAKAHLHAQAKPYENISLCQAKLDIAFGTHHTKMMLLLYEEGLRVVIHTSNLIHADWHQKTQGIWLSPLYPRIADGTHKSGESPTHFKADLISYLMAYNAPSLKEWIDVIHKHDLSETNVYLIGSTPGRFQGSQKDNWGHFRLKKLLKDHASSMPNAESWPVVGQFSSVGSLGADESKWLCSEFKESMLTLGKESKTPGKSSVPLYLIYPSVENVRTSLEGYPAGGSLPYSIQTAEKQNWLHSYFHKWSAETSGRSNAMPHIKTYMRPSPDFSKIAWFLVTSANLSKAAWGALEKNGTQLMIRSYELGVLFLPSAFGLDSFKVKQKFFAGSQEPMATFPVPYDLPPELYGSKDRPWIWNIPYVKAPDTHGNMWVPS
#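 E. coli-derived human Tdp1, 1 nM final. Cpd preinc 15 min RT; substrate 15 nM final, 5 min RT; AS bead mix 10 ug/ml final, 10 min RT. Signal loss = tyrosine-FITC cleavage. No-enzyme wells = max signal.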
# BAZ2B block: blocks human BAZ2B; AlphaScreen BAZ2B-H3K14Ac peptide displacement; hit rate 4.4% among 360,000; Potency, µM (highest dose often 114 µM), inactives show at the highest dose activity change, negative = inhibition, hits mostly inhibitors; Q9UIF8; AID 504333; further: on the % scale 0 is the no-effect control and ±100 the full control effect; nearly all actives have a fitted effect of over 60% in size
#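 AlphaScreen displacement: compounds (up to 110uM) incubated 30 min at room temperature with a preformed 50 nM BAZ2B/50 nM biotinylated H3K14Ac peptide complex in PBS pH 7.4 with Tween-20. Donor and acceptor beads at 10 ug/mL final added, 20 min light-protected before reading.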
# JMJD2A Tudor inh: blocks the human JMJD2A Tudor domain; O75164; hit rate 4.4% among 390,000; AlphaScreen JMJD2A-Tudor / H3K4me3 peptide binding; Potency, µM (titrated, usually from 114 µM), without a hit: at the top dose activity change, negative = inhibition, actives largely listed as inhibitors; further: on the % scale 0 is the no-effect control and ±100 the full control effect; nearly all actives have a fitted effect of over 50% in size
# G9a inh: G9a (human) methyltransferase inhibition | G9a H3K9 monomethylation, AlphaScreen, 2 h | Potency, µM (titrated, usually from 102 µM), for the others: at the top dose activity, negative = inhibition, hits mostly inhibitors | hit rate 8.8% among 350,000 | AID 504332; further: on the % scale 0 is the no-effect control and ±100 the full control effect; nearly all actives have a fitted effect of over 75% in size
#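 Methyltransferase reactions run at room temperature for 2 h (20 nM enzyme, 500 nM biotin-H3K9 peptide, 20 uM SAM) after a 15 min compound preincubation; product detected by AlphaScreen beads and anti-H3K9me1 antibody.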
# * hit, by the source's call; ? = inconclusive; / = not tested or not shown; [ ] = remark or other dose. Hits are enriched below; roughly 12% of the tested compounds scored in any of these assays. The call rests on the fitted dose curve; in most records, active means well fitted curve in the direction sought with a large enough effect; inconclusive means small, poorly fitted or top-dose-only effect, or another doubt; inactive means no such curve, though single readings can be large; an effect the other way counts as inactive or inconclusive. Potency means the concentration at half of the fitted maximal effect.
SMILES,Sfp PPTase inh,HP1b chromo inh,TDP1 inh,BAZ2B block,JMJD2A Tudor inh,G9a inh
CCCCOc1ccc(C(=O)Nc2onc3c2CCCC3)cc1,/,46%,6%,2%,-4%,1%[59 µM]
COc1ccc(Cc2nnc(NC(=O)Cc3cccs3)s2)cc1OC,-26%,?,/,28µM*,-35%[57.1 µM],?
Cc1cc(C)n(CC(C)NCc2cn[nH]c2-c2ccc(C)c(C)c2)n1 (stereo not given),8%,21%,3%,-16%,-15%,/
O=C(CSc1ncn[nH]1)Nc1ccc(Cl)c(S(=O)(=O)N2CCOCC2)c1,11%,61%,2%,/,-19%,50µM*
COc1ccc(S(=O)(=O)N2CCN(C(=O)c3ccc([N+](=O)[O-])o3)CC2)cc1,6%,-4%,45µM*,?,-14%,-18%[59 µM]
N#Cc1cc2nc(O)c(O)nc2cc1[N+](=O)[O-],14%,-19%,7%[56.1 µM],6%,79µM*,1%[59 µM]
COc1ccc(Nc2ccnc(Nc3ccc(OC)cc3)n2)cc1,-86%,?,6%,45µM*,?,?
COc1ccc2c([N+](=O)[O-])c(Cl)[nH]c2c1,-12%,?,-2%,79µM*,56µM*,25µM*
CCC(C)c1ccc(S(=O)(=O)Nc2cccnc2)cc1 (stereo not given),4%,46%,/,-31%,-30%,50µM*
FC(F)(F)c1ccccc1NC1=NCCC1,16%,28%,-3%,0%,12%,-7%
CCc1ccc(CN(C(=O)c2cc(=O)c3ccc(C)cc3o2)C2CCS(=O)(=O)C2)cc1 (stereo not given),/,29%,-6%,-22%,-7%,-22%[59 µM]
CCc1cccc(NC(=O)CSc2nnc(Cc3ccc(OC)cc3)c(=O)[nH]2)c1,/,6%,-18%[0.505 µM],9%,3%,50µM*
CCOc1cc(N2CCOCC2)c(OCC)cc1NC(=O)Cc1ccccc1OC,-13%,?,7%,45µM*,?,?
O=[N+]([O-])c1ccc(Nc2c3ccccc3nc3ccccc23)cc1,6%,-20%,10%,?,?,13µM*
COc1ccc(/C(O)=C2/C(=O)C(=O)N(Cc3cccnc3)C2c2ccco2)cc1OC (stereo not given),10%,-4%,-2%,-2%,25µM*,-8%
COCc1[nH]c(=S)c(C#N)cc1C(=O)OC,8.9µM*,?,/,-8%,22µM*,-137%[59 µM]
CN(C)CCCN(C(=O)c1sc2ccccc2c1Cl)c1nc2c(F)cccc2s1,50µM*,-7%,8%,-17%,?,25µM*
Cn1c2ccccc2c2cc([N+](=O)[O-])ccc21,-4%,27%,/,-6%,-5%,/
CC1CCCN(c2oc(-c3cccc4ccccc34)nc2C#N)C1 (stereo not given),7%,-4%,1%,-31%,4%,-50%
Nc1ccc2c(c1)OC1(CCCCC1)O2,-6%,?,5%,?,56µM*,-17%[59 µM]
CSc1nnc(C)c(/C=C/NOCc2cccc(F)c2)n1,-9%,5%,4%,?,-26%,22µM*
O=C(CN(Cc1ccc(F)cc1)C(=O)c1csnn1)NC1CCCC1,10%,3%,8%,-4%,-3%,9%
COC(=O)[C@@]1(Cc2ccc(F)cc2)[C@H]2c3cc(C(=O)N4CCCC4)n(Cc4ccc(C)o4)c3C[C@H]2CN1C(=O)c1ccccc1,40µM*,/,16%,/,/,/
NS(=O)(=O)c1ccc(NC(=S)NCc2ccccc2Cl)cc1,-16%,-3%,3%,-21%,-30%,?
CC(=O)Nc1ccc(NCc2nnc3n2CCCCC3)cc1,/,16%[57 µM],0%,1%,-17%,1%[59 µM]
SMILES,Sfp PPTase inh,HP1b chromo inh,TDP1 inh,BAZ2B block,JMJD2A Tudor inh,G9a inh
O=C1CCC(C(=O)N(CCO)Cc2ccccc2)CN1CC1CCCCC1 (stereo not given),5%,7%,3%,-12%,1%,48%
COc1ccc(N2CC(C(=O)NCCc3ccc(Cl)cc3)CC2=O)cc1 (stereo not given),12%,25%,7%,-1%,-8%,15%
O=[N+]([O-])c1ccc2c(c1)[nH]c(=S)n2-c1ccccc1,-99%,-11%,5%,?,?,3.2µM*
CN(C)CCCN(C(=O)c1nc2ccccc2s1)c1nc2ccc(F)cc2s1,/,47%,/,/,-1%,/
O=C(NC(=S)Nc1ccc(N2CCCC2)cc1)c1ccc(F)cc1,-6%,-15%,6%,11µM*,?,?
O=C(Nc1ccccc1N1CCCC1)c1ccc([N+](=O)[O-])cc1Cl,3%,17%,11%,-28%,-12%,-2%
CCOc1ccc(S(=O)(=O)Nc2nc3ccccc3nc2Cl)cc1,15%,53%,/,0%,-2%,7%
Cc1cccc(C)c1N1C(=O)[C@@H]2C(c3ccccc3Cl)=NO[C@@H]2C1=O,8%,5%,1%,-2%,-10%,50µM*
CC1CCc2cc(F)ccc2N1C(=O)c1cccnc1 (stereo not given),0%,65%,/,3%,-13%,/
O=C(COC(=O)/C=C/c1ccc(F)cc1)NCc1ccc2c(c1)OCO2,/,20%,-1%,/,-3%,/
CCOC(=O)C1=C(N)N(c2ccccc2)C(=O)C1,6%,?,5%,-3%,3.5µM*,17%[12.7 µM]
O=C(NCc1ccco1)C1CCCN1C(=O)Nc1ccc(Cl)cc1 (stereo not given),19%,-4%,0%,/,14µM*,2%
C=C1/C=C(\C)C(C)(O)CC(O)CC(=O)C(O)C(O)C(C)CC(C)OC(=O)/C(C)=C/CC/C=C/C(OC)C(O)CC(C)C1 (stereo not given),/,27%,1%,/,-16%,/
COc1ccc(-n2c(=O)c(CCc3ccccc3)nc3cnc(N4CCN(C)CC4)nc32)cc1,-2%,/,/,/,/,8%[0.501 µM]
COCCNC(=O)C(=O)NNC(=O)COc1ccc(OC)cc1,-8%,55%,3%,-38%,-7%,25µM*

# Bioassay records as filed in PubChem BioAssay.
